In the supplement of paper PMC3334620:
The full ranking holds about 33,000 sequences; the median of “E-score (-0.5 to 0.5)” is about -0.01, and the highest 2% start at about 0.26. Only a selection was taken, and the highest values are over-represented in it overall.

target: Ste12 (UniProt P13574); assay: PBM E-score (8-mer binding enrichment) (E-score (-0.5 to 0.5)); higher = stronger / more preferred TF binding; settings: protein concentration: 200 nM; construct: GST-DNA-binding domain
Procedure, shortened: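 For each ungapped eight-base word taken together with its reverse complement, the Universal PBM Analysis Suite assigned an E-score. Binding data came from GST-tagged yeast transcription factors, applied at about 100-200 nM, on universal all-10-mer Agilent arrays made double-stranded by primer extension. Fluorescent anti-GST marked bound protein, and scans were normalised with masliner.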

Sequence of UniProt P13574 (P13574 whole entry, the tested form may be a part): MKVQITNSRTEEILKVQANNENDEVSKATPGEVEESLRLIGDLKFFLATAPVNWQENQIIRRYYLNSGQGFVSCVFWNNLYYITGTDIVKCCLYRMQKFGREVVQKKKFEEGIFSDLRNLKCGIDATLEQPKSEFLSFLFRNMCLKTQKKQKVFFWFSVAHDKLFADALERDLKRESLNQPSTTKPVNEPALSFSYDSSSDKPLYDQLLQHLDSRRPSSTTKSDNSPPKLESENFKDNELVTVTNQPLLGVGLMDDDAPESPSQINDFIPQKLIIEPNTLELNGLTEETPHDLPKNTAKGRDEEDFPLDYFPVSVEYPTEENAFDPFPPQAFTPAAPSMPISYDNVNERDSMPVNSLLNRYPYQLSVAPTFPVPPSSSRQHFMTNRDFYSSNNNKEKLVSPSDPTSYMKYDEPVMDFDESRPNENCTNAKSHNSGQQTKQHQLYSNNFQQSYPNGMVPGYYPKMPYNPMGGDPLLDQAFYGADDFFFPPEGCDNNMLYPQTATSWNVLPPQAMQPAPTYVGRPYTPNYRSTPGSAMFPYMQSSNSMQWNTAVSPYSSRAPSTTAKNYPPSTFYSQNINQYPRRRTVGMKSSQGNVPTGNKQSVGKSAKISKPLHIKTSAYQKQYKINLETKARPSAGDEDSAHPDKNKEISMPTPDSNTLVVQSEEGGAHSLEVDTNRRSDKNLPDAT

Row | Sequence | PBM E-score
1 | CATTTCAG | 0.0948
2 | CTCTGAAG | -0.104
3 | AATATGAC | 0.0945
4 | CCGGAACC | 0.0511
5 | GGTTTGAC | -0.0297
6 | AGGATTGC | -0.025
7 | ACTTGGAT | 0.0871
8 | CCCGACGA | 0.284
9 | GAGTGAAA | 0.204
10 | AAAAGTAA | 0.287
11 | GGATAAAA | 0.279
12 | ATGCGATG | 0.00552
13 | GCGGTCAA | -0.0277
14 | AACAATTG | -0.0846
15 | AGAAGACT | -0.22
16 | CGTAACAG | 0.205
17 | TCATGACA | 0.178
18 | GGGTAAAA | 0.295
19 | CGTTAGGA | 0.0933
20 | CTCAATCC | 0.0296
21 | GTCTCAAA | 0.218

Row | Sequence | PBM E-score
22 | CCCGATAG | 0.0566
23 | CCTGTTTA | 0.0871
24 | CGCCGTCA | 0.0459
25 | AATTTCAA | 0.106
26 | GTATCGTA | 0.0508
27 | ATTTATTA | 0.292
28 | AGACAGCT | -0.111
29 | TCGTCTCA | 0.134
30 | CTCGATAC | 0.155
31 | AAGTACGT | -0.0519
32 | AGGGTGGA | -0.218
33 | GCCGCCCC | 0.307
34 | CATGAAAC | 0.484
35 | GGCGCAAA | 0.218
36 | GAACGGTA | -0.17
37 | CATTGACG | 0.0435
38 | AATGCGGT | -0.0129
39 | CTTTGATA | 0.179
40 | GGTTCAAA | 0.195
41 | CCCCGCCC | 0.347
42 | GCCAAATA | 0.101

Row | Sequence | PBM E-score
43 | AAGAGTTG | -0.149
44 | AACAGCAG | 0.0314
45 | AGTTTTAA | 0.212
46 | AGTTTCCA | 0.212
47 | ATCAATTG | 0.154
48 | CCCGAAAC | 0.303
49 | ACGAGCCT | -0.0238
50 | CAATTTAA | 0.2
51 | ATCAAAAA | 0.316
52 | AGGGGAGA | -0.0864
53 | CGTGGGGA | 0.0623
54 | CAGCTGCG | -0.0692
55 | AAAATAAA | 0.286
56 | GGTGACAA | 0.0614
57 | ATATTAAA | 0.29
58 | CAAGTTTC | 0.254
59 | CCTCCCCA | 0.329
60 | AAGCCGGC | 0.0834
61 | CTACCTTA | -0.00289
62 | GGAAAAAC | 0.322
63 | CTTGTTTC | 0.375

Row | Sequence | PBM E-score
64 | CGGTGAAA | 0.245
65 | AACCTTAT | 0.138
66 | AGCTGAAG | -0.127
67 | ACCAGACG | -0.174
68 | AACTGGTA | -0.00841
69 | GTATATAC | -0.207
70 | TCCCTCCA | -0.191
71 | GTTTCGAA | 0.325
72 | TAAGCTCA | -0.18
73 | GGTTTTTA | 0.166
74 | TAAATATA | 0.321
75 | CCTGTTAC | 0.151
76 | CCCTCCTC | 0.0435
77 | ACCCGCGG | 0.176
78 | ATCTTATA | 0.0647
79 | GTAACAAA | 0.312
80 | CACTCCAG | -0.019
81 | CCCATCAG | -0.193
82 | ACCGCGCC | -0.034
83 | ACGTCAAA | 0.0313
